Records with an inconclusive call do not appear. Calls of active or inactive are those of the source. The call rests on the fitted dose curve; in most records, active means well fitted curve in the direction sought with a large enough effect in the signal ratio (not every such curve was filed as active); inconclusive means small, poorly fitted or top-dose-only effect, or effect the other way, or a change in a side signal; inactive means no such curve, though single readings can be large or run the other way; the % refers to the signal ratio.

Tyrosine-protein phosphatase non-receptor type substrate 1 (Homo sapiens) + Leukocyte surface antigen CD47 (Homo sapiens), sequence (P78324 whole entry, looked up): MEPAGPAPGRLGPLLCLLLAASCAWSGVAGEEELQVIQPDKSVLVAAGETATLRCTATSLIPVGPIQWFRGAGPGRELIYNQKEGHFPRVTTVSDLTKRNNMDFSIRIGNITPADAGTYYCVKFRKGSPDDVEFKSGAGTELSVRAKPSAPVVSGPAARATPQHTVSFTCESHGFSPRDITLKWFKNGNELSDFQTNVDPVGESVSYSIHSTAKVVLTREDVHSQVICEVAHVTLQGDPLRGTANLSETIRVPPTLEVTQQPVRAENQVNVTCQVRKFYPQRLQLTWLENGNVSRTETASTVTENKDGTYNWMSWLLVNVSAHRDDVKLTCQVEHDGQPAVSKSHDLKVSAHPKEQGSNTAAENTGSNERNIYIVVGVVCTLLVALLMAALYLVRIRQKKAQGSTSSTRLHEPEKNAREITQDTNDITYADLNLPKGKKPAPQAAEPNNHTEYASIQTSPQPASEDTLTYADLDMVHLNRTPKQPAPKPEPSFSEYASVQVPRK
Tyrosine-protein phosphatase non-receptor type substrate 1 (Homo sapiens) + Leukocyte surface antigen CD47 (Homo sapiens), sequence (Q08722 whole entry, looked up): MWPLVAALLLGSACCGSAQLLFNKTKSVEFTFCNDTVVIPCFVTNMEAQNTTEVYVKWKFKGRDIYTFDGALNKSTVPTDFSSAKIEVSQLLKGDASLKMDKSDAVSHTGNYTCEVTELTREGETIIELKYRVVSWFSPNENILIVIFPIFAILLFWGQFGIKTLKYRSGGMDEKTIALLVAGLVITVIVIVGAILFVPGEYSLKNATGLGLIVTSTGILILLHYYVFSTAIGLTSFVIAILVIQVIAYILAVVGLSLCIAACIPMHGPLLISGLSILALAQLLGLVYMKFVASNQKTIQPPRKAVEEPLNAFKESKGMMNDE

For this assay, the target named is Tyrosine-protein phosphatase non-receptor type substrate 1 (Homo sapiens) + Leukocyte surface antigen CD47 (Homo sapiens) (UniProt P78324+Q08722). The assay is described as follows: CD47-SIRPalpha protein protein interaction - HTRF assay qHTS validation (AID 1347058). The note with it: TR-FRET HTRF CD47-His / biotin-SIRPalpha binding, ratio 665/615; series mostly up to 38.3 µM. From the text:
SIRPalpha is a myeloid cell expressed immunomodulatory receptor that binds the tumor expressed immune checkpoint CD47. Therapeutic disruption of this interaction leads to immune-mediated tumor rejection. This assay was used to quantitate CD47-SIRPalpha binding biochemically and evaluate chemical libraries for novel CD47-SIRPalpha inhibitors. To recapitulate the biological interaction of CD47 and SIRPalpha, we designed expression constructs to produce their recombinant, soluble, extracellular interaction domains. CD47 was produced with an N-terminal 6His tag. SIRPalpha was produced with an N-terminal Avi-Tag for site-specific biotin incorporation. The CD47-SIRPalpha interaction was measured by TR-FRET using affinity tag linked reagents (anti-6His-Eu donor and streptavidin-XL665 acceptor). SIRPalpha without biotin incorporation was used as a positive control inhibitor.
SEQUENCE No. (e.g., 1, 2, 3, etc.); […] (e.g., Cells, Incubation, Reagent, etc.); VALUE and DESCRIPTION.
1a. Reagent. 3 uL CD47-His (12.5 nM) and Anti-His Eu Donor reagent (0.7 nM) added to respective wells in Assay buffer; white/solid bottom high base, med bind 1536-well plates (Greiner 789075)
1b. Reagent. 2 uL Assay buffer negative control for background fluorescence
2. Reagent. 23 nL library compounds (7-pt, 1:4 intraplate titration series) or DMSO control transferred by Pin Tool
3. Centrifuge. Centrifuge plate for 30 s at 1000 RPM
4. Incubation.#Incubate reagents at room temperature for 30 min, protected from light
5. Reagent. 2 uL SIRPalpha-biotin (100 nM) in Assay buffer
6. Incubation.#Incubate reagents at room temperature for 30 min, protected from light
7. Reagent. 1 uL SAV-XL665 (85 nM) acceptor reagent added to respective wells
8. Centrifuge. Centrifuge plate for 30 s at 1000 RPM
9. Incubation. Incubate reagents at room temperature for 30 min, protected from light
10. Detector. Measure Top TR-FRET on EnVision (Eu/APC filter set); calculate ratio Ch1/Ch2
1. Assay buffer composition.#Phosphate buffered saline (PBS; 10 mM Phosphate, 137 mM NaCl, and 2.7 mM KCl; pH 7.4), 0.05% IGEPAL CA-630
2. 23nL of […] library compounds (7 plates) or DMSO vehicle control transferred to 9 Greiner white/solid bottom high base, TC plates in 7 interplate 1:5 titrations (see Yasgar, A. et al. 2008) with Pintool. Two of the 9 plates are DMSO-only in compound field at beginning and end of compound library-treated plates.
10. Detector settings#Mirror = LANCE/DELFIA Dual Enh; Ex. Filter = UV2[TRF] 320; Em. Filter = APC 665; 2nd Em. Filter = Europium 615; Measurement h = 6.5; Ex. light (%) = 100; Delay = […]; Window t = 100 us; No. Seq. windows = 1; Time between flashes = 2000us; No. of flashes = 100; No. of flashes for 2nd detector = 100; Calculation: "Ratio Ch1/Ch2"
For `Cc1[nH]c2ccc(O)cc2c1CCN`, the result was inactive.

`CC(Cc1ccc(OCC(=O)O)cc1)NCC(O)c1cccc(Cl)c1` (stereo not given): the result was inactive.

As to `C[C@H](N)Cc1cccc(C(F)(F)F)c1`, the outcome was inactive.

`CN(C(=O)Cc1ccc(Cl)c(Cl)c1)C(CN1CCCC1)c1cccc(OCC(=O)O)c1` (stereo not given): the result was inactive.

`CCCN(CCC)[C@@H]1CCc2cccc(O)c2C1`: the result was inactive.

Take `COC(=O)N1CCN(C(=O)Cc2ccc(Cl)c(Cl)c2)C(CN2CCCC2)C1` (stereo not given): the result was inactive.

Take `CN1C2CCC1CC(OC(c1ccccc1)c1ccccc1N)C2` (stereo not given): the result was inactive.

Take `C=CCN1C[C@@H](C)N([C@H](c2ccc(C(=O)N(CC)CC)cc2)c2cccc(OC)c2)C[C@@H]1C`: the result was inactive.

As to `C=CCN1CCC23c4c5ccc(O)c4O[C@H]2C(=O)CC[C@@]3(O)C1C5` (stereo not given in full), the outcome was inactive.

Turning to `c1ccc2c(N3CCNCC3)cccc2c1`, the result was inactive.

As for `CCCCCCCCCCCCCC(=O)O[C@@H]1[C@@H](C)[C@@]2(O)[C@@H](C=C(CO)C[C@@]3(O)C(=O)C(C)=C[C@@H]23)C2C(C)(C)[C@@]21OC(C)=O` (stereo not given in full), the result was inactive.

For the compound `CCCn1c(=O)c2[nH]c(C3CCCC3)nc2n(CCCOC(=O)c2ccc(S(=O)(=O)F)cc2)c1=O`, the outcome was inactive.

On to `CNc1ccc2oc(C[C@H]3O[C@@]4(CC[C@H]3C)O[C@H]([C@H](C)C(=O)c3ccc[nH]3)[C@H](C)C[C@H]4C)nc2c1C(=O)O`, for which the result was inactive.

Turning to `O=C1C=CC(=O)C=C1`, the result was inactive.

As to `NC(=O)c1ccc(OCC(O)CN2CC=C(c3ccc(F)cc3)CC2)cc1` (stereo not given), the outcome was inactive.

For `NNC(=O)c1ccc(O)cc1`, the outcome was inactive.

Turning to `CCN1C[C@@]2(COC)C3[C@@H](OC)C4[C@@H]1C3([C@@H]1C[C@]3(O)[C@H](OC(=O)c5ccccc5)[C@@H]1[C@]4(OC(C)=O)[C@@H](O)[C@@H]3OC)[C@H](OC)C[C@H]2O`, the result was inactive.

Turning to `CC(C)NP(=O)(NC(C)C)OP(=O)(NC(C)C)NC(C)C`, the result was inactive.

With `CCCN(CCC)C1Cc2cc(OC)c(OC)cc2C1`, the result was inactive.

As to `C[C@@H]1O[C@@H](O[C@H]2C[C@@H](O)[C@]3(CO)[C@@H]4C(CC[C@]3(O)C2)[C@@]2(O)CC[C@H]([C@@H]3COC(=O)C3)[C@@]2(C)C[C@H]4O)[C@H](O)[C@H](O)[C@H]1O` (stereo not given in full), the outcome was inactive.

With `Cc1o[nH]c(=O)c1CC(N)C(=O)O` (stereo not given), the result was inactive.

Consider `C[N+]1(C)C2CCC1CC(OC(=O)c1c[nH]c3ccccc13)C2` (stereo not given), for which the result was inactive.

With `NCC(O)c1cc(O)c(O)cc1F` (stereo not given), the result was inactive.

Consider `C[C@H]1C2Cc3ccc(O)cc3[C@@]1(C)CCN2CC1CC1`, for which the outcome was inactive.

Regarding `CCn1cnc2c(Nc3cccc(Cl)c3)nc(N[C@@H]3CCCC[C@@H]3N)nc21`, the outcome was inactive.

On to `Cc1c2ccncc2c(C)c2c1[nH]c1ccccc12`, for which the result was inactive.

As to `N=C(N)c1ccc(CS(=O)(=O)F)cc1`, the result was inactive.

Regarding `Clc1ccc(N2CC3CCC(C2)N3)nn1`, the outcome was inactive.

On to `NCCCP(=O)(O)O`, for which the result was inactive.

For the compound `NC(CCCCCP(=O)(O)O)C(=O)O` (stereo not given), the outcome was inactive.

Regarding `COc1ccc(OC)c(C(O)C(C)N)c1` (stereo not given), the outcome was inactive.

For the compound `NC(=O)CI`, the result was inactive.

Turning to `NCCc1ccc(S(=O)(=O)F)cc1`, the outcome was inactive.

With `OC1CCCCC1N1CCC(c2ccccc2)CC1` (stereo not given), the outcome was inactive.

With `N#CCCN`, the result was inactive.

As to `C[N+](C)(C)CC#CCN1CCCC1=O`, the result was inactive.

Turning to `CC(C)(C)c1o[nH]c(=O)c1CC(N)C(=O)O` (stereo not given), the result was inactive.

On to `CC12NC(Cc3ccccc31)c1ccccc12` (stereo not given), for which the result was inactive.

For `CCNC(=O)[C@H]1O[C@@H](n2cnc3c(N)ncnc32)[C@H](O)[C@@H]1O`, the outcome was inactive.

Regarding `CCOC(=O)c1ncn2c1[C@@H]1CCCN1C(=O)c1cc(OC)ccc1-2`, the outcome was inactive.

These data come from PubChem BioAssay (NCATS).
